# Test results from the supplement of paper PMC6992640.
# ± gives the standard deviation of the averaged measurements.
# Legend:
# Experiment in all cases: cell viability (% of vehicle); higher = less cytotoxic
# Conditions in all cases: 10 µM; 72 h
# HCI01 = system: HCI01 (cells of a triple-negative basal-like breast cancer xenograft)
# HCI03 = system: HCI03 (cells of an ER-positive luminal breast cancer xenograft)
# HCI09 = system: HCI09 (cells of a triple-negative luminal androgen receptor type breast cancer xenograft)
# HCI11 = system: HCI11 (cells of an ER-positive luminal breast cancer xenograft)
# HCI13 = system: HCI13 (cells of an ER-positive luminal breast cancer xenograft)
# HCI16 = system: HCI16 (cells of a triple-negative basal-like breast cancer xenograft)
# UCD52 = system: UCD52 (cells of a triple-negative basal-like breast cancer xenograft)
# WHIM2 = system: WHIM2 (cells of a triple-negative basal-like breast cancer xenograft)
# WHIM30 = system: WHIM30 (cells of a triple-negative basal-like breast cancer xenograft)
# 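Note: PDX cells carrying CMV promoter-driven luciferase, viability read as total photon flux per second by IVIS imaging following D-luciferin, vehicle control 0.1% DMSO.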
SMILES,cell viability (HCI01),cell viability (HCI03),cell viability (HCI09),cell viability (HCI11),cell viability (HCI13),cell viability (HCI16),cell viability (UCD52),cell viability (WHIM2),cell viability (WHIM30)
CC(C)(Oc1ccc(C2CC2(Cl)Cl)cc1)C(=O)O (stereo unspecified) [Ciprofibrate],96 ± 14,126,94.3 ± 11,79.4,110 ± 12,114,96.2 ± 2.9,120 ± 3.9,127 ± 15
CSc1nc2cc(Oc3cccc(Cl)c3Cl)c(Cl)cc2[nH]1 [Triclabendazole],99.7 ± 4.9,108,83 ± 23,97.1,47.9 ± 7.4,127,89.2 ± 6.4,124 ± 34,134 ± 14
O=C1c2ccccc2C(=O)C1c1ccccc1 [Phenindione],127 ± 33,142,104 ± 5.7,94.7,92.6 ± 26,114,104 ± 7.3,124 ± 13,159 ± 35
COCC1=C(C(=O)OC(C)OC(=O)OC(C)C)N2C(=O)[C@@H](NC(=O)/C(=N\OC)c3csc(N)n3)[C@H]2SC1 (stereo partly specified) [Cefpodoxime Proxetil],106 ± 3.7,176,102 ± 11,103,109 ± 18,133,99.2 ± 12,106 ± 3.2,105 ± 12
CC(C)(Sc1cc(C(C)(C)C)c(O)c(C(C)(C)C)c1)Sc1cc(C(C)(C)C)c(O)c(C(C)(C)C)c1 [Probucol],83.1 ± 22,129,116 ± 8.1,89.7,94.85 ± 0.74,103,93.68 ± 0.28,90.5 ± 23,113 ± 1.5
NC(=O)c1ccc(I)c([N+](=O)[O-])c1 [Iniparib (BSI-201)],121 ± 21,198,123 ± 20,82.6,124 ± 31,106,114 ± 5.4,181 ± 22,129 ± 22
CNC1C(OC2C(OC3C(O)C(O)C(N=C(N)N)C(O)C3N=C(N)N)OC(C)C2(O)C=O)OC(CO)C(O)C1O.CNC1C(OC2C(OC3C(O)C(O)C(N=C(N)N)C(O)C3N=C(N)N)OC(C)C2(O)C=O)OC(CO)C(O)C1O.O=S(=O)(O)O.O=S(=O)(O)O.O=S(=O)(O)O (stereo unspecified) [Streptomycin sulfate],82.6 ± 31,97.7,84.6 ± 5.9,82.9,90 ± 1.7,103,84.1 ± 3.6,81.8 ± 12,86.6 ± 7.4
Nc1nc(=O)c2nc(CNc3ccc(C(=O)NC(CCC(=O)O)C(=O)O)cc3)cnc2[nH]1 (stereo unspecified) [Folic acid],103 ± 21,118,97.5 ± 12,85.3,101 ± 2.8,117,92.4 ± 23,96.1 ± 4.2,101 ± 8.4
OC(Cn1cncn1)(Cn1cncn1)c1ccc(F)cc1F [Fluconazole hydrate],116 ± 7.6,109,99.4 ± 25,89.7,138 ± 7.4,101,93.5 ± 5.6,99.1 ± 9.9,127 ± 21
S=P(N1CC1)(N1CC1)N1CC1,109 ± 26,143,104 ± 1.4,103,111.3 ± 0.35,120,96.8 ± 5.2,83.8 ± 23,119 ± 11
CC(=O)c1c(C)c2cnc(Nc3ccc(N4CCNCC4)cn3)nc2n(C2CCCC2)c1=O.Cl,134 ± 73,141,86.1 ± 9.9,152,110 ± 31,114,82.86 ± 0.55,88.8 ± 7.7,132 ± 6.1
Cc1cn(C2CC(O)C(CO)O2)c(=O)[nH]c1=O (stereo unspecified) [Telbivudine],125 ± 3.9,128,141 ± 78,115,164 ± 67,99.4,95.5 ± 9.2,94.1 ± 16,124 ± 24
CN(C)CCC=C1c2ccccc2Sc2ccc(Cl)cc21 [Chlorprothixene],85.8 ± 14,87.1,71.9 ± 13,93.9,105 ± 2.6,83.8,54.4 ± 2.5,49.9 ± 20,124 ± 13
CCC(C)C(=O)OC1CC(C)C=C2C=CC(C)C(CCC3CC(O)CC(=O)O3)C21 (stereo unspecified) [Lovastatin],119 ± 27,115,88.2 ± 12,181,131 ± 14,142,50.7 ± 5.3,71.5 ± 6.6,93.17 ± 0.92
COC(=O)C1C2CC3c4[nH]c5cc(OC)ccc5c4CCN3CC2CC(OC(=O)c2cc(OC)c(OC)c(OC)c2)C1OC (stereo unspecified) [Reserpine],123 ± 29,112,92.8 ± 4.8,89,129 ± 10,132,105 ± 1.3,88.36 ± 0.5,109 ± 7.1
CN(C)C(=N)N=C(N)N.Cl [Metformin HCl],100 ± 14,123,92.5 ± 13,86.2,102 ± 6.9,117,82.2 ± 4.7,91.7 ± 3.1,136 ± 14
Cc1cc(C#N)cc(C)c1Oc1nc(Nc2ccc(C#N)cc2)nc(N)c1Br [Etravirine (TMC125)],107 ± 6.5,127,91.9 ± 4.6,93.4,86.559 ± 0.026,109,99.3 ± 18,92.3 ± 3.6,137.8 ± 0.96
CCCCCCCCCC(=O)NC(Cc1c[nH]c2ccccc12)C(=O)NC(CC(N)=O)C(=O)NC(CC(=O)O)C(=O)NC1C(=O)NCC(=O)NC(CCCN)C(=O)NC(CC(=O)O)C(=O)NC(C)C(=O)NC(CC(=O)O)C(=O)NCC(=O)NC(CO)C(=O)NC(C(C)CC(=O)O)C(=O)NC(CC(=O)c2ccccc2N)C(=O)OC1C (stereo unspecified) [Daptomycin],142 ± 4.9,141,128 ± 9.9,113,163 ± 89,111,118 ± 18,103 ± 28,162 ± 40
CC1(C)SC2C(NC(=O)Cc3ccccc3)C(=O)N2C1C(=O)[O-].[Na+] (stereo unspecified) [Penicillin G Sodium],170 ± 78,105,91.8 ± 20,105,70.7 ± 9.5,111,99.7 ± 20,108 ± 14,109 ± 5.6
